# Measurements: the supplement of paper PMC11732987, “Enantioselective OTUD7B fragment discovery through chemoproteomics screening and high-throughput optimisation” (Communications Chemistry, 2025)
# Unmarked numbers belong to inactive results.
# What was measured:
# Assay in all cases: log2 ratio of Biotin-Ahx-Ub-VS probe labelling (fragment/DMSO); higher = less target engagement (more negative = stronger competition), active = hit call of the paper (q ≤ 0.05, log2 ratio ≤ -1)
# Conditions in all cases: compound concentration: 200 uM; treatment time: 3 h
# USP42 = biological target: T1, USP42 (UniProt Q9H9J4)
# T1 sequence (whole entry): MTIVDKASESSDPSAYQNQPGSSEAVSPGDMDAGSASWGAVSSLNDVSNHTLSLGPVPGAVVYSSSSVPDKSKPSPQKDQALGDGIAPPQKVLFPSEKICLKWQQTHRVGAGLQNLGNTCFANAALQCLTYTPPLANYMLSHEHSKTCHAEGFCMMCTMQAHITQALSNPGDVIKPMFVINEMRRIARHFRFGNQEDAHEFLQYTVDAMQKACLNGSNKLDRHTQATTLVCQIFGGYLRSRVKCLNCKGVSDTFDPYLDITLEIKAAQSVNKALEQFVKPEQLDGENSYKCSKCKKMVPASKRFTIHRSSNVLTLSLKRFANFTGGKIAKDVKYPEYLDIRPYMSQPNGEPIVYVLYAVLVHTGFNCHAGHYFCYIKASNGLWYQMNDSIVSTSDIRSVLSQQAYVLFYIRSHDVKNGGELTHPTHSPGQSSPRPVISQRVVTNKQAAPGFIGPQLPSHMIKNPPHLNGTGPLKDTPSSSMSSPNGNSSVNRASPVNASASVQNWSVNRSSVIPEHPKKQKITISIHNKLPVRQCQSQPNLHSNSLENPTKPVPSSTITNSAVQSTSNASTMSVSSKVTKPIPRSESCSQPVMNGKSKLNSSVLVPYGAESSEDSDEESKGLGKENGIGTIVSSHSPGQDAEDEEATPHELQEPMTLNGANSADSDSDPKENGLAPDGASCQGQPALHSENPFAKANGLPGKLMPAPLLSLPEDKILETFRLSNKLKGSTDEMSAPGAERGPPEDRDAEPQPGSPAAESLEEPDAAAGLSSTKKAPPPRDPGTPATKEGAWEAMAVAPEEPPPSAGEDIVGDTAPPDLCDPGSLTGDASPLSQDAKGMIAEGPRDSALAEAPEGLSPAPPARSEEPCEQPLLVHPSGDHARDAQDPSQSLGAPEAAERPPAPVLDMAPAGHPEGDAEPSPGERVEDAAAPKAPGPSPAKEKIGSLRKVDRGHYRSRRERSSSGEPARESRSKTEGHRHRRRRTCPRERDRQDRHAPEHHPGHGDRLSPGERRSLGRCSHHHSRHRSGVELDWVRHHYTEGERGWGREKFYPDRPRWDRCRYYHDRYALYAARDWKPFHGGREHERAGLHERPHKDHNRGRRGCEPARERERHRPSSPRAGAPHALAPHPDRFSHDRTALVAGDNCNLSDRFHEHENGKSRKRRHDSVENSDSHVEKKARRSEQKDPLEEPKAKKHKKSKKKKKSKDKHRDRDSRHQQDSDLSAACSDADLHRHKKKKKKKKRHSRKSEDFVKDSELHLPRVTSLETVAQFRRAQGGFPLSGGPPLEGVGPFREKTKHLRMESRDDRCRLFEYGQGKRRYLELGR
# Procedure, shortened: (§1)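 Triplicate samples of HEK293T lysate, 495 µg each, received fragment at 200 µM or vehicle for 3 h, followed by Biotin-Ahx-Ub-VS (0.5 µM final) for 1 h. After NeutrAvidin enrichment of labelled DUBs and LysC/trypsin digestion, peptides were run by diaPASEF LC-MS/MS. The values are average log2 fragment/vehicle ratios from global-median-normalised Spectronaut label-free quantities, tested by unpaired t-test on proteins having ≥2 unique peptides.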
# USP46 = USP46 (UniProt P62068)
# Sequence of USP46 (P62068 whole entry): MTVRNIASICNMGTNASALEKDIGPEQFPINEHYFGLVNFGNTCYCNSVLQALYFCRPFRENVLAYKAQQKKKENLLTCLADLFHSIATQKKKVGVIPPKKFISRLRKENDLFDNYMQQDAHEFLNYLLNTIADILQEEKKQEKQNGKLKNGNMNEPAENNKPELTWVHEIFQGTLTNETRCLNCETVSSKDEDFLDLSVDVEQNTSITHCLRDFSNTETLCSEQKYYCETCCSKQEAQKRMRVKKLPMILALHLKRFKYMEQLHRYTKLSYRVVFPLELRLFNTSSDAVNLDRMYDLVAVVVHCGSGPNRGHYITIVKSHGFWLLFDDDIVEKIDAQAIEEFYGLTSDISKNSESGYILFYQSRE
# Procedure, shortened: as §1
# USP47 = biological target: T2, USP47 (UniProt Q96K76)
# T2 sequence (whole entry): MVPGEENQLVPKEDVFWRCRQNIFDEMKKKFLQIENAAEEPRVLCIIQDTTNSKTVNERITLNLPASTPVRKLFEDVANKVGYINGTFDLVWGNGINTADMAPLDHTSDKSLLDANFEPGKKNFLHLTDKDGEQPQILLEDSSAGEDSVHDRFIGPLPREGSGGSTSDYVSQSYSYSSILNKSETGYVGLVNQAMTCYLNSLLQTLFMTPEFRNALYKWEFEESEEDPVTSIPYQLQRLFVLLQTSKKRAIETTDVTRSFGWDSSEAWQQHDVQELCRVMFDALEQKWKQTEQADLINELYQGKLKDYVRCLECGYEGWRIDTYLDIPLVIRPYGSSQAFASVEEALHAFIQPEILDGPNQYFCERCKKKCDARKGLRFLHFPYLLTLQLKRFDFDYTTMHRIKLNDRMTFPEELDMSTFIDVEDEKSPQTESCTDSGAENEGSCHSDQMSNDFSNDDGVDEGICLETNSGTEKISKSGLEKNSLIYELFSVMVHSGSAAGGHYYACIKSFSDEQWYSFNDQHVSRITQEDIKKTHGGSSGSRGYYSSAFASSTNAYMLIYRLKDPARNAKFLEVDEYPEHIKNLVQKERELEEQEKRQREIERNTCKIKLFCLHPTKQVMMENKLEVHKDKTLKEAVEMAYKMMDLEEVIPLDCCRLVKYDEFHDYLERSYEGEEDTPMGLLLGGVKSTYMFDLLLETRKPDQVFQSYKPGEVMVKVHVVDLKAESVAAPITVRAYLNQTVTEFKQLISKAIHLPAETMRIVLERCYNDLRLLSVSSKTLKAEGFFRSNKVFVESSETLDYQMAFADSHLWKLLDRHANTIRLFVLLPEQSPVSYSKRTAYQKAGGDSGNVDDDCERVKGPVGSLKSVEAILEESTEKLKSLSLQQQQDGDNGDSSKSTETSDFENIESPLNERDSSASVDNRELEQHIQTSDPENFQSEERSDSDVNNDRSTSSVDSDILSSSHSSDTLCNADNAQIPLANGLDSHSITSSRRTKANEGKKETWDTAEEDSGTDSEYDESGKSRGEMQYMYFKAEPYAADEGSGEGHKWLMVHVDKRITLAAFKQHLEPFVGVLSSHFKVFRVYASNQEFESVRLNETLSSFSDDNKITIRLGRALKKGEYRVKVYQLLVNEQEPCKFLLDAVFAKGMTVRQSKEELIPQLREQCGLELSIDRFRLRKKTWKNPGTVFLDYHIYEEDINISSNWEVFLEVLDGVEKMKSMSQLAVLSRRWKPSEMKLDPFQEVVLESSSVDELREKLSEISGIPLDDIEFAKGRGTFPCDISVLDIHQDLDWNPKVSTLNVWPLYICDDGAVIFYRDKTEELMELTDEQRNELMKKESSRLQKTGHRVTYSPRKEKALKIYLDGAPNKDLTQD
# Procedure, shortened: as §1
# USP48 = biological target: T3, USP48 (UniProt Q86UV5)
# T3 sequence (whole entry): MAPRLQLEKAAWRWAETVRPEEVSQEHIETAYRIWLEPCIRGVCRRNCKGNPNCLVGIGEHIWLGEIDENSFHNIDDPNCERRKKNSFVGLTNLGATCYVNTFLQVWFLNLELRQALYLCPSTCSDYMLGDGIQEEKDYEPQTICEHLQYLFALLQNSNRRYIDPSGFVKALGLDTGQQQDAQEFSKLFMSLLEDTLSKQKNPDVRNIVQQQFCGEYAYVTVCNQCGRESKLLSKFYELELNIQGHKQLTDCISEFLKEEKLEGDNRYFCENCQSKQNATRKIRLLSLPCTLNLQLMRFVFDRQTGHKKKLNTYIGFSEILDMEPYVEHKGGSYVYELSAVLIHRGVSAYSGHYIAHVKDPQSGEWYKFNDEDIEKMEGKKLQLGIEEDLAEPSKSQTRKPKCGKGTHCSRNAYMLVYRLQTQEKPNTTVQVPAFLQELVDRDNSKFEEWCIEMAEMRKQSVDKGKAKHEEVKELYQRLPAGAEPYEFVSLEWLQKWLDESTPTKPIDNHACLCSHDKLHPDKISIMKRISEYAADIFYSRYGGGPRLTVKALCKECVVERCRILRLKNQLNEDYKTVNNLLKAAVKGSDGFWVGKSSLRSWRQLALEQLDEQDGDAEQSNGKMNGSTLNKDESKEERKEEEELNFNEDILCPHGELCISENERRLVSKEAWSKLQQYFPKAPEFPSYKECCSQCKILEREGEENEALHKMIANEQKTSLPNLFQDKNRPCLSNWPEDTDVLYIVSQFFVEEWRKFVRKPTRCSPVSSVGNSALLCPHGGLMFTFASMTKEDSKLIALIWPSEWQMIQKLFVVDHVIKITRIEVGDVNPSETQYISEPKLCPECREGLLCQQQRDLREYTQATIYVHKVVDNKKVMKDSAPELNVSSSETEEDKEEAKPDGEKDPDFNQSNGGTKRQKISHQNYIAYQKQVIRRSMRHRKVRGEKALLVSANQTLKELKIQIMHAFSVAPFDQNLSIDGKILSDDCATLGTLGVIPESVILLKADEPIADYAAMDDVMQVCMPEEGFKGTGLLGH
# Procedure, shortened: as §1
# USP5 = biological target: T4, USP5 (UniProt P45974)
# T4 sequence (whole entry): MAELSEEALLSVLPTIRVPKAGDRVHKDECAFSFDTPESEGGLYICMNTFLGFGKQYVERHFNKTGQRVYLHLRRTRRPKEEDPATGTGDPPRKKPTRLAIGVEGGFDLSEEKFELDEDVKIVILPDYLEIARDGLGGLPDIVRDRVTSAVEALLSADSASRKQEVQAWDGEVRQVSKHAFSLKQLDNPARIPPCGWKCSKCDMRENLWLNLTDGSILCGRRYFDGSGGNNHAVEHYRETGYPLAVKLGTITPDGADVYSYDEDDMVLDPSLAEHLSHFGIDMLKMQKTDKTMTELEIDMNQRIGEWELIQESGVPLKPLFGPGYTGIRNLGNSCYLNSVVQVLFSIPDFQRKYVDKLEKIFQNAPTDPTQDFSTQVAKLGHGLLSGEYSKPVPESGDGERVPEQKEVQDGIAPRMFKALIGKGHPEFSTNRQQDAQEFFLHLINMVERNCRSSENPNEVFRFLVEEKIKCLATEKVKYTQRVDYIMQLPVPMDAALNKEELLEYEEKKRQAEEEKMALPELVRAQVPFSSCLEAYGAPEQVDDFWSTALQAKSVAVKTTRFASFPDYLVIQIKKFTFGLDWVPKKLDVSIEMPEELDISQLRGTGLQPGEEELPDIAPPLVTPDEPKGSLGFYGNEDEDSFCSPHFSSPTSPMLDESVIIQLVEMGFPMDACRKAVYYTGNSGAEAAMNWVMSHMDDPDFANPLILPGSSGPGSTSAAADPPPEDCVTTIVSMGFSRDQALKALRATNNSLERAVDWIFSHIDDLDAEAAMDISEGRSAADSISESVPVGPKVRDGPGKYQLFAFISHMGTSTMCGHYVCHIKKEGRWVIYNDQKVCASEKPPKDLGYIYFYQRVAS
# Procedure, shortened: as §1
# USP54 = USP54 (UniProt Q70EL1)
# Procedure, shortened: as §1
# USP7 = USP7 (UniProt Q93009)
# Sequence of USP7 (Q93009 whole entry, looked up): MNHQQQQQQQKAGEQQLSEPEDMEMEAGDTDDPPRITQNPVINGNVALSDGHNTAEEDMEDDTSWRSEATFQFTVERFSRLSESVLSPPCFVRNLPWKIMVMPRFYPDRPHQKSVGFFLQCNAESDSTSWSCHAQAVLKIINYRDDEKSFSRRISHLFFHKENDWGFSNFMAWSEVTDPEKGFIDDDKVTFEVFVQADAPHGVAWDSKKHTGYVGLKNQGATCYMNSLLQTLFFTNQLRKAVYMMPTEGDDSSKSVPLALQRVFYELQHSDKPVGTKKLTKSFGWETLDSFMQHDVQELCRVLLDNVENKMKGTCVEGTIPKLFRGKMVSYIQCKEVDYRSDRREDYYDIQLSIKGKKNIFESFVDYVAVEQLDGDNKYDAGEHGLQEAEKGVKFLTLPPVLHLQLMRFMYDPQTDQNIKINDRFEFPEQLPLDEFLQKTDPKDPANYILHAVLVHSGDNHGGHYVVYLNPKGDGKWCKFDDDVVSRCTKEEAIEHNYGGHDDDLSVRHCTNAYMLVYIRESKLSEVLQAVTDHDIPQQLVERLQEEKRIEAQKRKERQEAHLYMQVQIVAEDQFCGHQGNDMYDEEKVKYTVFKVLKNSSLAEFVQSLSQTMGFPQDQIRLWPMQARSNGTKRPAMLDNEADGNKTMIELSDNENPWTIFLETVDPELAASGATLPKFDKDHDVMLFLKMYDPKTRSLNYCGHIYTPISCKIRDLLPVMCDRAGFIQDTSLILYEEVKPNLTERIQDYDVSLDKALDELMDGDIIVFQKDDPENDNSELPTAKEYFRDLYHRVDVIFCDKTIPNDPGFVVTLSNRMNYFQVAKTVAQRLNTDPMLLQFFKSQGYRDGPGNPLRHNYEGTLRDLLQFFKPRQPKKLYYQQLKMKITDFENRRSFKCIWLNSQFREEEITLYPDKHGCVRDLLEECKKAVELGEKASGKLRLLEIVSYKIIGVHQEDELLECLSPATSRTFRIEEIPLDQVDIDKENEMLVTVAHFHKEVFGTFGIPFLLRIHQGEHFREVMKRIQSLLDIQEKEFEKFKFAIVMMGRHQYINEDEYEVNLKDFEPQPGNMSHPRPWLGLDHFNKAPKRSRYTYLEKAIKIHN
# Procedure, shortened: as §1
# USP8 = biological target: T5, USP8 (UniProt P40818)
# T5 sequence (whole entry): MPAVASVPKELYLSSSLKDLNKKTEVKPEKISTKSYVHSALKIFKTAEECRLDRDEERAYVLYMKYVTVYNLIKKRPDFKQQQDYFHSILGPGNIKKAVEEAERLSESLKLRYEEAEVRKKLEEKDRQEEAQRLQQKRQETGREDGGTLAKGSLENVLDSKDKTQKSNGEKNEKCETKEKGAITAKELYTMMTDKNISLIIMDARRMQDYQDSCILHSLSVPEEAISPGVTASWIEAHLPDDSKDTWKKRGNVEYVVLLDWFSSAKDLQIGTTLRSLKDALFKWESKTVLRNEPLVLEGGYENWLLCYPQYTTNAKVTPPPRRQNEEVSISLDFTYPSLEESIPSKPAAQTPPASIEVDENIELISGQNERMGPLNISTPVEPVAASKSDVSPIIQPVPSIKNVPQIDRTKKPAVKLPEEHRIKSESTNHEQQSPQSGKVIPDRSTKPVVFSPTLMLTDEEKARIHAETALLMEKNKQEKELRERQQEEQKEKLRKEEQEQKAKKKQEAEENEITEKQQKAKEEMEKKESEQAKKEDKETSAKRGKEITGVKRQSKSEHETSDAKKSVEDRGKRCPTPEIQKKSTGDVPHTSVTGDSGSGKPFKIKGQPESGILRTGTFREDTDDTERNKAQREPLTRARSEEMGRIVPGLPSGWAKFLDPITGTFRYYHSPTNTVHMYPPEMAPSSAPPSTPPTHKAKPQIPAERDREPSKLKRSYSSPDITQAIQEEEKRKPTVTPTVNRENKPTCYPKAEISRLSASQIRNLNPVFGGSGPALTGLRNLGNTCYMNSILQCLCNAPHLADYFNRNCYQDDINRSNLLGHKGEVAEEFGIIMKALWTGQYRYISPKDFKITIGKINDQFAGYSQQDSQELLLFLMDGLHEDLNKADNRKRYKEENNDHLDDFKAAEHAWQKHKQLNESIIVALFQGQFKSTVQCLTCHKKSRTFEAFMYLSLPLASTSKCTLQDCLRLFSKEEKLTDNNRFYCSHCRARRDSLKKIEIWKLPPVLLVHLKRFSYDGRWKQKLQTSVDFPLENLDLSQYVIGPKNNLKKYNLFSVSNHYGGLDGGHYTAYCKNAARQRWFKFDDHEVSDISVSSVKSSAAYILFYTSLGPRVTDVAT
# Procedure, shortened: as §1
# USP9X = USP9X (UniProt Q93008)
# Sequence of USP9X (Q93008 whole entry): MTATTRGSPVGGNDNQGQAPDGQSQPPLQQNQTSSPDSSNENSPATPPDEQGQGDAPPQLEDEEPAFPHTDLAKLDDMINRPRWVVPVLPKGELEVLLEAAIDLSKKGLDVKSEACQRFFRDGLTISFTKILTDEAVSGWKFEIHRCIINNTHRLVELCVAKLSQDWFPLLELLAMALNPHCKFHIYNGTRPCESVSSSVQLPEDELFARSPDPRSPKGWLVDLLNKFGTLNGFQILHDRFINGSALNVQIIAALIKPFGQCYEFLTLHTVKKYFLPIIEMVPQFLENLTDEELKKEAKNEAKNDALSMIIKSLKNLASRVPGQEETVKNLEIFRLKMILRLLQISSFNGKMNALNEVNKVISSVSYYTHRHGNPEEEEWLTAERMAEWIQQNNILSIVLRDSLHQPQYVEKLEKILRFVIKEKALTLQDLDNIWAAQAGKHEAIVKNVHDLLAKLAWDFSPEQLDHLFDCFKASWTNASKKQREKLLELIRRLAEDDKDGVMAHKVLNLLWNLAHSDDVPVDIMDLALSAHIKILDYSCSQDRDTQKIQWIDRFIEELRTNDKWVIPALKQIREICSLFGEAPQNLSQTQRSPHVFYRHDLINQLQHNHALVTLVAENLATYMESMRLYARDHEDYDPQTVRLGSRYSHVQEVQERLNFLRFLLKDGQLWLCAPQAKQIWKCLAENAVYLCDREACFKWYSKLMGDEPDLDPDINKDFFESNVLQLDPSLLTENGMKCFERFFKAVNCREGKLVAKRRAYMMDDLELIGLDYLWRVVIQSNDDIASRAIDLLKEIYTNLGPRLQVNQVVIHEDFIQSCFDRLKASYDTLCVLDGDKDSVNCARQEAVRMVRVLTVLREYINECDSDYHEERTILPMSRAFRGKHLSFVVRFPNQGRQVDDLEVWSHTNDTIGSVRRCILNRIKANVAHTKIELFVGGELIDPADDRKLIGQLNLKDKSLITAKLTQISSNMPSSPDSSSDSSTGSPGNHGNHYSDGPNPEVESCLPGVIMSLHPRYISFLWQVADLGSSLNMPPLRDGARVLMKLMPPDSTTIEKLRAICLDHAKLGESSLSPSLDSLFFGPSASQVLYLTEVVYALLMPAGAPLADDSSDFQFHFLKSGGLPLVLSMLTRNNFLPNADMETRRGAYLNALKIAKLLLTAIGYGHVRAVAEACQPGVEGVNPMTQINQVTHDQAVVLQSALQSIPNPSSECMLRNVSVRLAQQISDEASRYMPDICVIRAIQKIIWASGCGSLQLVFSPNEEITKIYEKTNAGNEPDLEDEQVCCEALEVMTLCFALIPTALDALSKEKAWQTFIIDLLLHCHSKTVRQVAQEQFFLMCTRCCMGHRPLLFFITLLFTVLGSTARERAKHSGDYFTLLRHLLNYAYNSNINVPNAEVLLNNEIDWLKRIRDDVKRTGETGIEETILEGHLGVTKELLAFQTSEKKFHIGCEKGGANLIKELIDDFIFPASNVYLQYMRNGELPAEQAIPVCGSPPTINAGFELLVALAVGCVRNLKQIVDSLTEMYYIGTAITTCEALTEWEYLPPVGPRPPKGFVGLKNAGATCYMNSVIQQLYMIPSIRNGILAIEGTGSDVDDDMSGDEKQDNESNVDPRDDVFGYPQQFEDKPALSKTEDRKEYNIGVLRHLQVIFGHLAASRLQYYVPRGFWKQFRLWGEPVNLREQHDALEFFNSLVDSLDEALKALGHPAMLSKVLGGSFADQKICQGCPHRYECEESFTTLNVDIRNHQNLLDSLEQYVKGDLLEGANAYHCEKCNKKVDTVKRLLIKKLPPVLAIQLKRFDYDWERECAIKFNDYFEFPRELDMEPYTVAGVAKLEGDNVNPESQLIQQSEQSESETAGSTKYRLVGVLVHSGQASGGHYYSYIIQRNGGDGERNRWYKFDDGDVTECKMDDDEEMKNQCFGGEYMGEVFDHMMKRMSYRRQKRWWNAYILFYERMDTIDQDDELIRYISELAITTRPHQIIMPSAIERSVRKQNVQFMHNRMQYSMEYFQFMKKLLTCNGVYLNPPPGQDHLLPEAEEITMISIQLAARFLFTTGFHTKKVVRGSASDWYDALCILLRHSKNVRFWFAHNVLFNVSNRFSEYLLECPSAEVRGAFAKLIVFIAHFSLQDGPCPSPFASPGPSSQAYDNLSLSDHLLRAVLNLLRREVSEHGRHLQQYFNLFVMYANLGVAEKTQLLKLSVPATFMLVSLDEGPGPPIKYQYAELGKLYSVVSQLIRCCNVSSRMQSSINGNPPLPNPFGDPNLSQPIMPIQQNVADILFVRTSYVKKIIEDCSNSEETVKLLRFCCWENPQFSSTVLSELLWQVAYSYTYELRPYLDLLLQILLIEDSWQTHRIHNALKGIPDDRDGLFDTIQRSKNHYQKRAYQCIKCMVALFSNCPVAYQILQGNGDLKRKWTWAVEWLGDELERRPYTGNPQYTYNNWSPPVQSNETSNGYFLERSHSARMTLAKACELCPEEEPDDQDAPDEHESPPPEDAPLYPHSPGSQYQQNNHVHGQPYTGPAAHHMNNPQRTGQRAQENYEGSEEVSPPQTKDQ
# Procedure, shortened: as §1
# UniProt O00487 = biological target: UniProt O00487
# Sequence of UniProt O00487 (O00487 whole entry): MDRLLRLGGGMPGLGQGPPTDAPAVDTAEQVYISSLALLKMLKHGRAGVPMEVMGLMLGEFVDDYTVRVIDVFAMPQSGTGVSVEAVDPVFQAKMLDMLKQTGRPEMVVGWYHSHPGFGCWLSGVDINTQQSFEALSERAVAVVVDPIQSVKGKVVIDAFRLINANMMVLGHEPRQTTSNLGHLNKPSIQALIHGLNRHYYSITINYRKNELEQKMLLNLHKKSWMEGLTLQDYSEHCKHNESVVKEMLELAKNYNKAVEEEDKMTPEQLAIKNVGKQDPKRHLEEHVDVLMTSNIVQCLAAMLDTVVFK
# Procedure, shortened: as §1
structure (smiles),measurement,setting,value
O=C(CCl)N1c2ccccc2NC(=O)C12CCCC2,log2 ratio of Biotin-Ahx-Ub-VS probe labelling,USP42,0.622
same,log2 ratio of Biotin-Ahx-Ub-VS probe labelling,USP46,-0.278
same,log2 ratio of Biotin-Ahx-Ub-VS probe labelling,USP47,0.0188
same,log2 ratio of Biotin-Ahx-Ub-VS probe labelling,USP48,-1.04 (active)
same,log2 ratio of Biotin-Ahx-Ub-VS probe labelling,USP5,0.581
same,log2 ratio of Biotin-Ahx-Ub-VS probe labelling,USP54,-0.355
same,log2 ratio of Biotin-Ahx-Ub-VS probe labelling,USP7,-2.11 (active)
same,log2 ratio of Biotin-Ahx-Ub-VS probe labelling,USP8,0.279
same,log2 ratio of Biotin-Ahx-Ub-VS probe labelling,USP9X,-0.316
same,log2 ratio of Biotin-Ahx-Ub-VS probe labelling,UniProt O00487,0.0785
